Pf Dd2 growth – blocks in vitro growth of P. falciparum Dd2. P. falciparum Dd2 growth, SYBR Green, 72 h. Potency, µM (highest dose often 28.9 µM), inactives show at the highest dose activity, negative = inhibition, hits mostly inhibitors. 4.3% of 120,000 active; active means well fitted inhibition curve with a large enough effect;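 further: plate controls were DMSO vehicle for no effect and reference drug for full effect; nearly all actives have a fitted effect of over 65% in size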
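Infected erythrocytes (Dd2, 0.3% parasitemia, 2.5% hematocrit final) are added to compound in RPMI-1640/Albumax II medium, grown 72 h at 37C in low oxygen, then lysed with saponin/Triton-X containing SYBR Green and read by fluorescence.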
Starred values were filed as active, the others as inactive; [ ] = dose if it differs, or a comment. This excerpt belongs to a sample that is enriched for hits. Potency means the concentration at half of the fitted maximal effect.

Results for O=C(NCc1cccs1)c1ccc(Cn2c(SCc3ccc(F)cc3)nc3cccnc32)cc1 ?
Pf Dd2 growth: -19%

How did CCc1ccc(-n2c(=O)c3cccnc3n2CC(=O)Nc2cc(F)ccc2F)cc1 do in these assays?
Pf Dd2 growth: 5µM*

How did Cc1ccc(C2Cn3nnc(C(=O)N4CCC(C(=O)NCc5ccncc5)CC4)c3CO2)cc1 (configuration not stated) do in these assays?
Pf Dd2 growth: inactive

What do the screens show for `CCn1cnnc1-c1nn(C)c2c1CN(C(=O)CN1CCCCCC1)CC2`?
Pf Dd2 growth: 0%

What do the screens show for `O=C(C[C@@H]1CCNC[C@@H]1Cc1cc(-c2ccccc2)on1)NC1CC1`?
Pf Dd2 growth: 11%[44.1 µM]

What do the screens show for `Cc1cccc(NC(=O)CSc2ncc3c(n2)-c2cc(Cl)ccc2N(C)S3(=O)=O)c1C`?
Pf Dd2 growth: inactive

Results for COCCN1CCCN(C(=O)c2cc(C)cc(C)c2)c2ccccc21 ?
Pf Dd2 growth: inactive

Results for Cc1ccc(S(=O)(=O)c2nnn3c2nc(N2CCC(C(N)=O)CC2)c2cc(Cl)ccc23)cc1C ?
Pf Dd2 growth: -16%

How did CCCN(CCC)CCCNC(=O)Cn1ncc2c3ccccc3n(Cc3ccccc3F)c2c1=O do in these assays?
Pf Dd2 growth: 5µM*

How did COC(=O)c1ccc2c(=O)n3nc(Nc4cc(OC)ccc4OC)sc3nc2c1 do in these assays?
Pf Dd2 growth: 91%

What do the screens show for `O=C(c1ccc(Cl)cc1)N1CCC(n2cc(-c3nc(-c4ccccc4)no3)nn2)C1` (configuration not stated)?
Pf Dd2 growth: -17%

How did COc1ccc(CC(=O)NC2CCN(c3cc(-c4ccc(F)cc4)[nH]n3)C2)cc1 (configuration not stated) do in these assays?
Pf Dd2 growth: -10%

How did COc1ccc2c(c1)c(CN1CCc3nc(N4CCN(C)CC4)[nH]c(=O)c3CC1)cn2C do in these assays?
Pf Dd2 growth: 0%[5.79 µM]

How did O=C1CC(c2ccccc2)N(S(=O)(=O)c2cccc(F)c2)CCCCCCN1 (configuration not stated) do in these assays?
Pf Dd2 growth: -16%

How did COCCc1noc(-c2ccccc2OC2CN(S(=O)(=O)C(C)C)C2)n1 do in these assays?
Pf Dd2 growth: 8.9µM*

What do the screens show for `COCCOC1CCOC2(CCN(C(=O)c3cnccn3)CC2)C1` (configuration not stated)?
Pf Dd2 growth: 43%

Results for O=C(NCc1ccc2c(c1)OCO2)C1CCc2sc(C(=O)N3CCCCCC3)cc2C1 (configuration not stated) ?
Pf Dd2 growth: inactive

How did CCS(=O)(=O)N1CCC(n2c(C)cnc2C2CC2)CC1 do in these assays?
Pf Dd2 growth: -12%

Results for O=C1COCC2(CN1Cc1cccc(OC(F)(F)F)c1)CN(C(=O)C1CCOCC1)C2 ?
Pf Dd2 growth: -22%

What do the screens show for `O=C(c1cncc(Cl)c1)N1CCC(c2nn(-c3ccc(F)cc3)c(=O)[nH]2)CC1`?
Pf Dd2 growth: -15%

Results for CN1CCC(C(=O)N2Cc3ccccc3CC3(CCCCN3Cc3ccncc3)C2)CC1 (configuration not stated) ?
Pf Dd2 growth: 8.9µM*

What do the screens show for `Cc1noc2c(N3CCN(C)CC3c3ccccc3)cc(-c3cccnc3)nc12` (configuration not stated)?
Pf Dd2 growth: -4%[44.1 µM]

How did CNC(=O)[C@@H]1CN(S(=O)(=O)c2ccccc2F)C[C@H]1COC do in these assays?
Pf Dd2 growth: 15%

What do the screens show for `CCN(C(=O)CSc1nc(-c2ccccc2)no1)c1ccccc1`?
Pf Dd2 growth: 3.2µM*

What do the screens show for `Cn1ccnc1-c1nccn1CC(CO)Cc1ccsc1` (configuration not stated)?
Pf Dd2 growth: -5%

How did O=C(Nc1ccc(C(F)(F)F)cc1)c1cc(S(=O)(=O)NC2CCCCC2)ccc1F do in these assays?
Pf Dd2 growth: 7.1µM*

What do the screens show for `Cc1noc(-c2cn(C3CCN(C(=O)c4ccc(F)cc4)CC3)nn2)n1`?
Pf Dd2 growth: inactive

How did CC(C)CC(=O)NC[C@@H]1C[C@H](F)CN1C(=O)CCCc1cccs1 do in these assays?
Pf Dd2 growth: -17%

How did CCn1cc(C(=O)NCc2ccc(C)cc2)c(=O)c2cc(S(=O)(=O)N3CCC(C)CC3)ccc21 do in these assays?
Pf Dd2 growth: 2%

Results for Cc1ccn2c(Nc3ccc(F)cc3)c(-c3ccccn3)nc2c1 ?
Pf Dd2 growth: 4.5µM*

How did CCn1c(SCC(=O)c2ccc([N+](=O)[O-])cc2)nnc1-c1ccc(Cl)cc1 do in these assays?
Pf Dd2 growth: inactive

How did FC(F)(F)Oc1cccc(CN2CCC[C@H]2c2nc(-c3ccc(N4CCOCC4)nc3)no2)c1 do in these assays?
Pf Dd2 growth: -12%

Results for COc1ccccc1CCC(=O)N1C[C@H](c2nc(-c3cccnc3)no2)[C@@H](C)C1 ?
Pf Dd2 growth: -2%

What do the screens show for `COc1ccc(N2CCN(S(=O)(=O)c3ccc(-c4ccno4)cc3OC)CC2)cc1`?
Pf Dd2 growth: 54%

What do the screens show for `CCOc1ccc(CCNCc2c(C(=O)O)n(Cc3ccc(C)cc3)c3cc(OC)ccc23)cc1`?
Pf Dd2 growth: 11µM*

What do the screens show for `Cc1ccc(-n2ncc(C(=O)N3CCN(c4ccccc4F)CC3)c2C2CCN(C(=O)OC(C)(C)C)CC2)cc1C`?
Pf Dd2 growth: 3%

Results for Cc1nc(CCN(C)c2nc(C3CCCC3)nc3c2cnn3C)no1 ?
Pf Dd2 growth: -7%
